Our source for the growth inhibition values is PubChem BioAssay (NCI).

About 79,000 compounds went through this panel and 15% of them were active in at least one assay; those are over-represented in the sample as a whole. A number with no mark means an inactive call. Calls of active or inactive are those of the source. Cut-off read from the data, not from the text of the source: active = growth inhibition above about 70%; inactive = the rest.

Experiment [1] can be described thus: NCI Yeast Anticancer Drug Screen. Data for the rad50 strain (AID 155).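 Note: 0% = growth of vehicle-only cultures of the same strain.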 The note with it: S. cerevisiae rad50 strain growth inhibition; at 50.0 µM; hits give high values. The method in brief: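 Compounds were tested on a yeast strain with an engineered DNA damage repair alteration; the reported value is growth inhibition normalised to vehicle treatment.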
Experiment [2] is described as follows: NCI Yeast Anticancer Drug Screen. Data for the mec2-1 strain (AID 157). The note with it: S. cerevisiae mec2-1 strain, at 50.0 µM, hits give high values. The method in brief: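 Readout is yeast growth inhibition, normalised to vehicle-treated controls, in the mec2-1 strain exposed to compound.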
Experiment [3] in a line: NCI Yeast Anticancer Drug Screen. Data for the sgs1 mgt1 strain (AID 161).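 Note: 0% = growth of cultures given vehicle only.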 The note with it: S. cerevisiae sgs1 mgt1 strain, at 50.0 µM, hits give high values. Put shortly: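 Compounds are added to genetically altered yeast, and growth is compared with cultures given vehicle alone to give percent inhibition.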
The nature of experiment [4]: NCI Yeast Anticancer Drug Screen. Data for the cln2 rad14 strain (AID 165).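 Note: 0% = growth equal to vehicle treated cultures.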 The note with it: S. cerevisiae cln2 rad14 strain, at 50.0 µM, hits give high values. The method in brief:
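Relative to vehicle controls, growth inhibition of compound-treated cln2 rad14 yeast was recorded.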

Experiment [5] is described as follows: NCI Yeast Anticancer Drug Screen. Data for the bub3 strain (AID 167). The note with it: S. cerevisiae bub3 mutant strain, at 50.0 µM, hits give high values. The method in brief:
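Growth of a checkpoint-deficient yeast mutant is measured after compound exposure. Values represent inhibition relative to vehicle.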

A short description of experiment [6]: NCI Yeast Anticancer Drug Screen. Data for the mlh1 rad18 strain (AID 175). The note with it: S. cerevisiae mlh1 rad18 strain growth inhibition; at 50.0 µM; hits give high values. Put shortly: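 Test agents were incubated with a yeast strain of defined genotype (DNA damage repair defect). Inhibition of growth was derived by comparison with vehicle-exposed cultures.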

As for `COc1ccc(CC(N)c2nn[nH]n2)cc1` (stereo not given), the growth inhibition was 4.1% in experiment [1]; -1% in experiment [2]; -1.1% in experiment [3]; -23.1% in experiment [4]; 8.15% in experiment [5]; -1.75% in experiment [6].
Regarding `C#CC1(OC(C)=O)CCC2C3CCC4=CC(=O)CCC4(C)C3CCC21C` (stereo not given), the growth inhibition in experiment [1] is 32%; in experiment [2] it was 6.1%; in experiment [3] it was 4.4%; in experiment [4], -11.2%; in experiment [5], -8.8%; in experiment [6], 19.7%.
With `Cc1cc(C)[c]([Hg][Cl])c(C)c1`, the growth inhibition in experiment [1] was 98.5% (active); in experiment [2] it was 98.7% (active); in experiment [3], 98.7% (active); in experiment [4] it was 96.2% (active); in experiment [5], 98.7% (active); in experiment [6] it was 97.8% (active).
As for `CCCCCCCCCCCCCCCC[As](CCCCCCCCCCCCCCCC)SC1OC(COC(C)=O)C(OC(C)=O)C(OC(C)=O)C1OC(C)=O` (stereo not given), the growth inhibition was 6.55% in experiment [1]; 3.55% in experiment [2]; 19.9% in experiment [3]; -4.7% in experiment [4]; 1.5% in experiment [5]; 3.55% in experiment [6].
For `CCOC(=N)N1[C@H](C)[C@@H]1C`, the growth inhibition in experiment [1] is 43.1%; in experiment [2], -42.2%; in experiment [3] it was -42.1%; in experiment [4], -19%; in experiment [5], -43.1%; in experiment [6], -6.95%.
In the case of `[NH2-].[NH2-].[NH2-].[NH2-].[NH2-].[NH2-].[Ru+6]`, the growth inhibition was -15.8% in experiment [1]; -12.1% in experiment [2]; -21.9% in experiment [3]; 9.4% in experiment [4]; -24.1% in experiment [5]; -20.8% in experiment [6].
With `N#CS.N=C=S.N=C=S.[Co+3].[NH-]CC[NH-].[NH-]CC[NH-]`, the growth inhibition in experiment [1] was 10.5%; in experiment [2], 10.2%; in experiment [3] it was 36.4%; in experiment [4], 3.5%; in experiment [5], 27.9%; in experiment [6], 10.7%.
For the compound `CCOP(=O)(OCC)C(O)c1ccc(Cl)cc1` (stereo not given), the growth inhibition in experiment [1] was -5.1%; in experiment [2], -13.8%; in experiment [3] it was -0.6%; in experiment [4] it was -9.35%; in experiment [5] it was 22.3%; in experiment [6], -11.3%.
Regarding `CC1OC(O[C@@H]2C=C3CC[C@@H]4[C@H](CC[C@]5(C)[C@@H](c6ccc(=O)oc6)CC[C@]45O)[C@@]3(C)CC2)C(O)C(OC2OC(CO)C(O)C(O)C2O)C1O` (stereo not given in full), the growth inhibition in experiment [1] is 25.7%; in experiment [2], 5.65%; in experiment [3], -1.6%; in experiment [4], 10.8%; in experiment [5] it was 14.1%; in experiment [6], 8.6%.
`C[CH2][Pb]([CH2]C)([CH2]C)[N]1C(=O)c2c(Cl)c(Cl)c(Cl)c(Cl)c2C1=O`: the growth inhibition is 67.7% in experiment [1]; 34.5% in experiment [2]; 93.1% (active) in experiment [3]; 25.4% in experiment [4]; 33.8% in experiment [5]; 78.3% (active) in experiment [6].
Take `CCOP(=O)(OCC)/C(C#N)=C/c1cnc(C)[nH]1`: the growth inhibition in experiment [1] was -52.4%; in experiment [2] it was 24%; in experiment [3], -36%; in experiment [4] it was 26.4%; in experiment [5], 16.1%; in experiment [6], -5.55%.
Take `N#Cc1ccc([N+](=O)[O-])cc1`: the growth inhibition in experiment [1] was -1.15%; in experiment [2], 9.25%; in experiment [3] it was 1.7%; in experiment [4], 1.2%; in experiment [5], -43.8%; in experiment [6], -43.9%.
Turning to `O=C(O)c1ccccc1/C=N\NC(=S)NC1CN2CCC1CC2` (stereo not given), the growth inhibition in experiment [1] was 9.45%; in experiment [2], 6.25%; in experiment [3] it was 6.85%; in experiment [4] it was -0.5%; in experiment [5], 34.6%; in experiment [6] it was -18.6%.
Regarding `CCOC(=O)CN(Cc1ccccc1)Cc1c(C(=O)c2ccccc2)c2ccccc2n1C(=O)c1ccccc1`, the growth inhibition is 3.75% in experiment [1]; -11.8% in experiment [2]; -10.9% in experiment [3]; -75.2% in experiment [4]; -16.6% in experiment [5]; -18.6% in experiment [6].
In the case of `N=P(c1ccccc1)(c1ccccc1)c1ccccc1.[Cr+6].[N-]=C=S.[N-]=C=S.[N-]=C=S.[N-]=C=S.[NH2-].[NH2-]`, the growth inhibition in experiment [1] is 3.95%; in experiment [2] it was -2.55%; in experiment [3], -3.6%; in experiment [4], -3.35%; in experiment [5], -2.1%; in experiment [6], 0%.
Regarding `C[n+]1ccccc1-c1ccc[n+](CCCCC[n+]2cccc(-c3cccc[n+]3C)c2)c1`, the growth inhibition in experiment [1] was 4.45%; in experiment [2], -8.6%; in experiment [3], -5.5%; in experiment [4], -22.4%; in experiment [5] it was -1.5%; in experiment [6], 8.15%.
With `CCOP(=S)(OCC)S/C(C(=O)NC)=C(/C)O`, the growth inhibition in experiment [1] was 64.2%; in experiment [2], 22.9%; in experiment [3] it was 35.4%; in experiment [4], 65.1%; in experiment [5], 55.5%; in experiment [6], 79.7% (active).
As for `CC(C)(C)C1=C(Br)C(Br)(C(C)(C)C)OP1(=O)c1ccccc1` (stereo not given), the growth inhibition was 7.9% in experiment [1]; 8.55% in experiment [2]; -22.9% in experiment [3]; 5.75% in experiment [4]; -5% in experiment [5]; -27.5% in experiment [6].
For the compound `c1ccc2c3c(ccc2c1)NC1CCCN1C3` (stereo not given), the growth inhibition is 21.8% in experiment [1]; 6.65% in experiment [2]; -0.85% in experiment [3]; -38.8% in experiment [4]; -8.6% in experiment [5]; 12.2% in experiment [6].
For the compound `[N-]=[N+]=C1C(=O)C2CC3CC1CC2C3` (stereo not given), the growth inhibition is -3.55% in experiment [1]; 12.7% in experiment [2]; -9.35% in experiment [3]; 8.55% in experiment [4]; 1.9% in experiment [5]; 1.5% in experiment [6].
